Entries with a potency or affinity are not part of this list.
test system: Candida albicans; conditions: Concentration 32 ug.mL-1; ASSAY_TEST Inhibition of Fungal Growth; detection method Absorption (OD530)

Compound	Inhibition [%]
CCCCc1ccc(NC(=O)Cn2nc3ccc(C(=O)Nc4ccc(OC)cc4)cn3c2=O)cc1	18.36
Cc1ccc(-n2ccn3c(SCC(N)=O)nnc3c2=O)cc1C	1.07
COc1ccc(CN(c2ccc(F)cc2)S(=O)(=O)c2ccc3nnc(C)n3c2)cc1F	1.42
Cc1cc2nn(CC(=O)Nc3ccc(C)c(F)c3)c(=O)n2c(Nc2ccc(C)c(F)c2)n1	19.28
CCOc1ccc(NC(=O)Cn2nc3c4c5c(sc4ncn3c2=O)CCCC5)cc1	2.52
Cc1nnc2ccc(S(=O)(=O)N(Cc3ccccc3Cl)c3ccc(F)cc3)cn12	5.22
COc1ccc(NC(=O)Cn2nc3cc(C)nc(Nc4ccc(F)c(C)c4)n3c2=O)cc1	4.68
COc1ccc(OC)c(NC(=O)Cn2nc3ccc(SCc4ccc(Cl)cc4)nn3c2=O)c1	9.63
CN(C)C(=O)CSc1nnc2c(=O)n(-c3ccc(F)cc3)ccn12	3.85
O=S(=O)(Nc1ccc2c(c1)OCCO2)c1ccc2nncn2c1	2.83
COc1cc(NC(=O)Cn2nc3ccc(SCc4ccc(Cl)cc4)nn3c2=O)cc(OC)c1	5.86
CCCCOc1ccc(-c2cc3c4nnc(SCC(=O)N(CC)c5ccccc5)n4ccn3n2)cc1	5.05
Cc1ccc(Oc2nccn3c(=O)n(CC(=O)NCc4ccccc4Cl)nc23)cc1	1.69
Cc1cc2nn(CC(=O)Nc3ccccc3F)c(=O)n2c(Nc2ccc(F)c(C)c2)n1	7.27
COc1ccccc1-n1ccn2c(SCC(=O)Nc3ccc(C)cc3Cl)nnc2c1=O	3.4
CCOc1ccc(-n2ccn3c(SCC#N)nnc3c2=O)cc1	1.02
O=C(Cn1nc2c3cc(-c4ccc(Cl)cc4)nn3ccn2c1=O)N1CCN(c2ccccc2)CC1	0.94
CCc1ccc(N(Cc2ccc(C)cc2)S(=O)(=O)c2cccn3cnnc23)cc1	4.26
COc1ccc(CCn2c(=O)c3sccc3n3c(=O)n(Cc4ccc(F)cc4)nc23)cc1OC	11.53
COc1ccc(Cl)cc1NC(=O)Cn1nc2ccc(Sc3ccccc3)nn2c1=O	45.02

Compound	Inhibition [%]
Cc1ccc(C)c(NC(=O)Cn2nc3c(SCc4ccc(Cl)cc4)nccn3c2=O)c1	3.07
COc1ccc(NC(=O)Cn2nc3ccc(SCc4ccc(Cl)cc4)nn3c2=O)cc1Cl	38.9
CCc1nnc2c(S(=O)(=O)N(Cc3cccc(F)c3)c3ccc(F)cc3)cccn12	1.06
CCCc1nnc2c(=O)n(CC(=O)Nc3ccc(Cl)c(Cl)c3)c3ccccc3n12	0.11
Cc1ccc(NC(=O)Cn2nc3ccc(SC(C)(C)C)nn3c2=O)cc1Cl	1.72
CCOC(=O)c1ccccc1NC(=O)Cn1nc2c(Oc3cccc(OC)c3)nccn2c1=O	0.95
O=C(Cn1nc2ccc(SCc3ccc(Cl)cc3)nn2c1=O)Nc1ccccc1C(F)(F)F	1.76
Cc1ccccc1CN(c1ccc(Cl)cc1)S(=O)(=O)c1cccn2c(C)nnc12	2.31
CCc1ccc(N(Cc2ccc(C)cc2)S(=O)(=O)c2cccn3c(C)nnc23)cc1	0.84
COc1ccc(-n2ccn3c(=O)n(Cc4cc(C)ccc4C)nc3c2=O)cc1Cl	1.96
O=C(CSc1nc2ccccc2n2cnnc12)Nc1ccc2c(c1)OCCO2	2.01
CCOC(=O)c1ccc(NC(=O)Cn2nc3ccc(SC(C)(C)C)nn3c2=O)cc1	5.28
Cc1c(Cl)cccc1-n1ccn2c(=O)n(Cc3cccc(F)c3)nc2c1=O	10.08
Cc1ccc(NC(=O)Cn2nc3c(Sc4cccc(F)c4)nccn3c2=O)cc1F	0.17
Cc1cc(Br)ccc1NC(=O)Cn1nc2c(Sc3cccc(F)c3)nccn2c1=O	6.11
COC(=O)c1ccc(NC(=O)Cn2nc3nc(N4CCCCCC4)ccn3c2=O)cc1	5.24
COc1ccc(-c2cc3c4nn(CC(=O)Nc5cc(C)cc(C)c5)c(=O)n4ccn3n2)cc1	2.5
Cc1cc(C)cc(Nc2nc(C)cc3nn(CC(=O)NC4CCCCC4)c(=O)n23)c1	1.39
CC(C)NC(=O)CCn1c(=O)c2ccccc2n2c(=O)n(CC#N)nc12	0.91

— ChEMBL document CHEMBL4513146, “CO-ADD screening of Karazin Kharkiv National University (Ukraine) compounds”
